About 7,900 targets were measured; listed, in parts, are those with a hit and a random draw of the rest. About 0.6% of all pairs of compound and target were hits.
How the values were obtained:
Experiment in all cases: log2 fold change, soluble protein after heating vs DMSO (PISA); higher = thermal stabilisation; K562 cells, 10 uM, 30 min; active = over 0.2 and 3.5 SD of the protein, either way, in both replicates (recomputed)
[1] = compound: CC1=C(C=C(C=C1)NC(=O)C2=CC(=CC=C2)C(C)(C)C#N)NC3=CC4=C(C=C3)N=CN(C4=O)C
Outline: (§1)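 K562 cells at 2×10^6 cells/mL were given 10 μM compound for 30 min. Aliquots then went through 3 min of heating across 48°C-58°C, were pooled, and were extracted in PBS with 0.5% NP-40 at 4°C, and the supernatant after 21,000xg for 90 min was quantified by TMTpro 16plex LC-MS/MS with channel sums equalised. Thermal stability relative to control samples, from duplicates, is given as log2 fold change.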

[2] = compound: CC1=C(C=C(C=C1)NC(=O)C2=CC(=CC=C2)N(C)C)NC(=O)C3=CC=C(C=C3)O
Outline: as §1

[3] = compound: CC1=CC=C(C=C1)SC2=C3C=C(SC3=CN=C2)C(=O)N
Outline: as §1

[4] = compound: CC1=NC(=CC=C1)C2=C(N=C(N2)C(C)(C)C)C3=CC4=NC=CN=C4C=C3
Outline: as §1

Nexturastat A = compound: CCCCN(Cc1ccc(C(=O)NO)cc1)C(=O)Nc1ccccc1 [Nexturastat A]
Outline: as §1

vemurafenib = compound: CCCS(=O)(=O)Nc1ccc(F)c(C(=O)c2c[nH]c3ncc(-c4ccc(Cl)cc4)cc23)c1F [vemurafenib]
Outline: as §1

[5] = compound: CCCS(=O)(=O)Nc1ccc(F)c(C(=O)c2c[nH]c3ncc(Cl)cc23)c1F
Outline: as §1

[6] = compound: CCCc1cc(C)[nH]c(=O)c1CNC(=O)c1cc(-c2ccnc(N3CCN(C)CC3)c2)cc2c1cnn2C(C)C
Outline: as §1

givinostat = compound: CCN(CC)Cc1ccc2cc(COC(=O)Nc3ccc(C(=O)NO)cc3)ccc2c1 [givinostat]
Outline: as §1

barasertib = compound: CCN(CCCOc1ccc2c(Nc3cc(CC(=O)Nc4cccc(F)c4)[nH]n3)ncnc2c1)CCOP(=O)(O)O [barasertib]
Outline: as §1

Measured: log2 fold change

MARCKSL1 (UniProt P49006)
inactive: [1] 0.039 | [2] 0.011 | [3] -0.111 | [4] 0.032 | Nexturastat A -0.127 | vemurafenib 0.005 | [5] -0.125 | [6] 0.005 | givinostat 0.041 | barasertib 0.034

MIEF1 (UniProt L0R8F8)
inactive: [1] -0.007 | [2] 0.003 | [3] 0.019 | [4] -0.026 | Nexturastat A 0.092 | vemurafenib 0.079 | [5] 0.102 | [6] -0.001 | givinostat 0.006 | barasertib 0.003

METAP1D (UniProt Q6UB28)
inactive: [1] -0.022 | [2] 0.009 | [3] 0.047 | [4] -0.09 | Nexturastat A -0.087 | vemurafenib -0.032 | [5] -0.053 | [6] 0.056 | givinostat -0.054 | barasertib -0.074

ILRUN (UniProt Q9H6K1)
inactive: [1] 0.06 | [2] -0.02 | [3] 0.088 | [4] 0.005 | Nexturastat A 0.072 | vemurafenib 0.059 | [5] 0.135 | [6] -0.026 | givinostat -0.051 | barasertib -0.044

MCUR1 (UniProt Q96AQ8)
inactive: [1] 0 | [2] -0.067 | [3] -0.01 | [4] 0.012 | Nexturastat A -0.06 | vemurafenib 0.018 | [5] -0.041 | [6] -0.079 | givinostat -0.033 | barasertib -0.008

ME2 (UniProt P23368)
inactive: [1] -0.01 | [2] -0.057 | [3] -0.044 | [4] -0.017 | Nexturastat A 0.015 | vemurafenib 0.011 | [5] 0.002 | [6] 0.022 | givinostat 0.027 | barasertib 0.018

LYPLA2 (UniProt O95372)
inactive: [1] 0.043 | [2] -0.131 | [3] 0.082 | [4] -0.056 | Nexturastat A -0.071 | vemurafenib 0.132 | [5] 0.038 | [6] -0.001 | givinostat -0.055 | barasertib -0.099

MAP2K7 isoform 4 (UniProt O14733)
Sequence of UniProt O14733 (O14733 whole entry, looked up): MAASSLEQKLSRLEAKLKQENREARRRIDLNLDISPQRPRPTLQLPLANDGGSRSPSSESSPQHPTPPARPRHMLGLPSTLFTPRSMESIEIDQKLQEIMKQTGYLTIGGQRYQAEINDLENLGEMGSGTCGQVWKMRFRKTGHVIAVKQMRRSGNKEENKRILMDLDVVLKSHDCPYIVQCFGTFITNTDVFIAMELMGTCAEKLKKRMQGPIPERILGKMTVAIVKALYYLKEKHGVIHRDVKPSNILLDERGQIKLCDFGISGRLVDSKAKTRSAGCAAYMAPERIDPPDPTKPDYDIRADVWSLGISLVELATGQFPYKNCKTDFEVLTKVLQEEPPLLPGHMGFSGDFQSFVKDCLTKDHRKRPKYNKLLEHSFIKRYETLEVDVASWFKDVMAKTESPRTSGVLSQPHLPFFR
inactive: [1] -0.068 | [2] 0.003 | [3] -0.008 | [4] 0.009 | Nexturastat A -0.031 | vemurafenib -0.01 | [5] 0.009 | [6] -0.026 | givinostat -0.019 | barasertib 0.016

KDM1A isoform 2 (UniProt O60341)
inactive: [1] -0.029 | [2] 0.058 | [3] 0.01 | [4] 0.002 | Nexturastat A 0.023 | vemurafenib -0.02 | [5] 0.033 | [6] 0.046 | givinostat 0.101 | barasertib 0.013

IWS1 (UniProt Q96ST2)
inactive: [1] -0.083 | [2] 0.007 | [3] -0.015 | [4] -0.02 | Nexturastat A 0.029 | vemurafenib 0.046 | [5] -0.003 | [6] -0.017 | givinostat 0.051 | barasertib 0.002

MAPKAPK3 (UniProt Q16644)
inactive: [1] 0.24 | [2] 0.097 | [3] -0.025 | [4] 0.069 | Nexturastat A -0.134 | vemurafenib 0.033 | [5] 0.063 | [6] -0.012 | givinostat 0.015 | barasertib 0.039

KDM3B (UniProt Q7LBC6)
Sequence of UniProt Q7LBC6 (Q7LBC6 whole entry, looked up): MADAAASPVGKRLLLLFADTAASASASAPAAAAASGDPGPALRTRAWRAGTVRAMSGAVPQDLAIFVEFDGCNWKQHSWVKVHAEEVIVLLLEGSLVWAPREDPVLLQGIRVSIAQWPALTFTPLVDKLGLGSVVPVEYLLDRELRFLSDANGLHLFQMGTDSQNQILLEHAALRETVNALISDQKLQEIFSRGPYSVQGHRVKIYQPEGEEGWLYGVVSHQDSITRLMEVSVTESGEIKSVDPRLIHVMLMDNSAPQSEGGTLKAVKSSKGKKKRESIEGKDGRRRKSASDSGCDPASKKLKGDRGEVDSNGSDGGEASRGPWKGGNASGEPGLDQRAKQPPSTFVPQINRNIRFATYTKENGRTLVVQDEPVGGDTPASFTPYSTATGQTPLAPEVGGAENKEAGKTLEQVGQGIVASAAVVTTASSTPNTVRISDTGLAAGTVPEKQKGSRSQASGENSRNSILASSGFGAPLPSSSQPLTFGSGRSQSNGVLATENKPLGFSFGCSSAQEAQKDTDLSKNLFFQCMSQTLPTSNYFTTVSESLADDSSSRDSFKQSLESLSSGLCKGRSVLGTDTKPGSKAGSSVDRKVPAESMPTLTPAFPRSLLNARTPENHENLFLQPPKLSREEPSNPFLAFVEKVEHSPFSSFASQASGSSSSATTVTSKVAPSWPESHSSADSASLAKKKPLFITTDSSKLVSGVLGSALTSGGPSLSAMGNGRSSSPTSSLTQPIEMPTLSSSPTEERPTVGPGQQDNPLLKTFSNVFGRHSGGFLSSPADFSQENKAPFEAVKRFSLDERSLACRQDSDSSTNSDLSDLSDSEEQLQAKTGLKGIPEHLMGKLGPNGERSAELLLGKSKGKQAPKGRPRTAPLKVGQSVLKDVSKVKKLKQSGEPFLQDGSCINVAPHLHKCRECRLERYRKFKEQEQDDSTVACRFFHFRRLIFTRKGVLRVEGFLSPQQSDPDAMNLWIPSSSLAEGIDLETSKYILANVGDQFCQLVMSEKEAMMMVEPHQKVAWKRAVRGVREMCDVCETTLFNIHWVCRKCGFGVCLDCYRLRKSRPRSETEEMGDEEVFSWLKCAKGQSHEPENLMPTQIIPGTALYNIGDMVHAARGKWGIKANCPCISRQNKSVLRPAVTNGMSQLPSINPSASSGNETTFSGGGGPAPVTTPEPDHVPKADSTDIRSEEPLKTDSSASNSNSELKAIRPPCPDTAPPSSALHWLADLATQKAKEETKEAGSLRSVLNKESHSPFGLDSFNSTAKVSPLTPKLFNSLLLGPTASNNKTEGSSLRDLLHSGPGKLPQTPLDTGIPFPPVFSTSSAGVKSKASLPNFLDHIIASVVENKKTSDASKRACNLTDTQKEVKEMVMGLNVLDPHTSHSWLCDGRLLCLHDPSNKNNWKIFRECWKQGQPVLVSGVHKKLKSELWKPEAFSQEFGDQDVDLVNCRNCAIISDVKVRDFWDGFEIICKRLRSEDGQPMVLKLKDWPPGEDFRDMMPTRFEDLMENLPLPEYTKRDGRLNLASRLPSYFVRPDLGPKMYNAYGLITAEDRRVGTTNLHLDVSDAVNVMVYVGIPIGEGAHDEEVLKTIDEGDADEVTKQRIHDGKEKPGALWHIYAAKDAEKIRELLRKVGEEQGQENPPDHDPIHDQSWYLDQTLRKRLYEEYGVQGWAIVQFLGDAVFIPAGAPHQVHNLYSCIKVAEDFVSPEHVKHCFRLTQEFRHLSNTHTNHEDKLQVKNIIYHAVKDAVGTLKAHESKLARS
inactive: [1] 0.024 | [2] -0.041 | [3] -0.032 | [4] 0.037 | Nexturastat A -0.045 | vemurafenib 0.049 | [5] 0.031 | [6] 0.041 | givinostat -0.001 | barasertib 0.082

MAPRE3 (UniProt Q9UPY8)
Sequence of UniProt Q9UPY8 (Q9UPY8 whole entry, looked up): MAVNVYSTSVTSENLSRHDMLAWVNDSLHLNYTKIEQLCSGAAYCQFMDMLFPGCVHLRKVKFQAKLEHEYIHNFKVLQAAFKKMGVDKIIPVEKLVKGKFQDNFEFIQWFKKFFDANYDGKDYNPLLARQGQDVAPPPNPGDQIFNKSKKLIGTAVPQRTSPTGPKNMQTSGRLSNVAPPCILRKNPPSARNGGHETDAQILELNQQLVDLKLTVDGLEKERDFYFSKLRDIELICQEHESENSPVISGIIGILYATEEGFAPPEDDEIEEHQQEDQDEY
inactive: [1] 0 | [2] -0.002 | [3] -0.021 | [4] 0.074 | Nexturastat A -0.07 | vemurafenib 0.041 | [5] 0.06 | [6] 0.136 | givinostat -0.037 | barasertib 0.027

METTL18 (UniProt O95568)
inactive: [1] -0.026 | [2] 0.018 | [3] -0.032 | [4] 0.028 | Nexturastat A -0.164 | vemurafenib 0.014 | [5] 0.05 | [6] -0.042 | givinostat -0.245 | barasertib 0.012

IKZF1 (UniProt Q13422)
Sequence of UniProt Q13422 (Q13422 whole entry, looked up): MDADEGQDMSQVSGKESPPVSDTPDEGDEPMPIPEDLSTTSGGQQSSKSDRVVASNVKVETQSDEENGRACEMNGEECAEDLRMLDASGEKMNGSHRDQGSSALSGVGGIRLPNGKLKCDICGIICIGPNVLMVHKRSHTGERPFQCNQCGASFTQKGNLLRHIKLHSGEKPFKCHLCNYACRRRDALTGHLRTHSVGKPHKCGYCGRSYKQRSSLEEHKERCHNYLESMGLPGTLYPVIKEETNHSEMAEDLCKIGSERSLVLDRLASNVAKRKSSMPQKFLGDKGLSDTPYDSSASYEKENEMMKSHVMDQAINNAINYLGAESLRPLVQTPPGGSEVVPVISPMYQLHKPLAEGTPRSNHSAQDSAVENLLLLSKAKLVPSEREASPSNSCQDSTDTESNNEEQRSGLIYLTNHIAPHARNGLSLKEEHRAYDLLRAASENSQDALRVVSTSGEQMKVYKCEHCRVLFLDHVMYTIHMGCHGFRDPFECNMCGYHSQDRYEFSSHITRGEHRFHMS
inactive: [1] 0.144 | [2] 0.036 | [3] -0.007 | [4] 0.041 | Nexturastat A -0.006 | vemurafenib 0.044 | [5] 0.034 | [6] 0.177 | givinostat -0.018 | barasertib -0.052

MED17 (UniProt Q9NVC6)
Sequence of UniProt Q9NVC6 (Q9NVC6 whole entry, looked up): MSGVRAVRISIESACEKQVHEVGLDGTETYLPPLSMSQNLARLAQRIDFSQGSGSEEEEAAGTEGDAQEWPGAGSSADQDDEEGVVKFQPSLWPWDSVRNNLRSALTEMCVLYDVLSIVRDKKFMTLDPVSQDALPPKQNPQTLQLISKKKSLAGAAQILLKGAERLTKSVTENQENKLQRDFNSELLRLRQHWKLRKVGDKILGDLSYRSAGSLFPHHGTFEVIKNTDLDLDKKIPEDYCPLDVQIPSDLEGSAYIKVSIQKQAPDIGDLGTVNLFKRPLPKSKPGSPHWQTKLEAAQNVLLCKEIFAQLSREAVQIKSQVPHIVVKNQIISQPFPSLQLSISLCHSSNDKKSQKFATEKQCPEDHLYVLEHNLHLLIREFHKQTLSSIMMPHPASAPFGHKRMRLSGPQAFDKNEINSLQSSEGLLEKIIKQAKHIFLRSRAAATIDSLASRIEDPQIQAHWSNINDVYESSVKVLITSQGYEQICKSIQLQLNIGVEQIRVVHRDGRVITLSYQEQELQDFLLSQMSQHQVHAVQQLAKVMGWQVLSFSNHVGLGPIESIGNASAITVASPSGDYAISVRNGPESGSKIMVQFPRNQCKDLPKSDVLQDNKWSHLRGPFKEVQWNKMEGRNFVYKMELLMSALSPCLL
inactive: [1] 0.042 | [2] -0.03 | [3] -0.186 | [4] 0.005 | Nexturastat A 0.052 | vemurafenib 0.071 | [5] -0.168 | [6] 0.025 | givinostat -0.014

LSR (UniProt Q86X29)
inactive: [1] -0.051 | [2] 0.016 | [3] -0.05 | [4] -0.05 | Nexturastat A -0.074 | vemurafenib -0.028 | [5] -0.061 | [6] -0.019 | givinostat -0.046 | barasertib -0.016

KIF13A isoform 4 (UniProt Q9H1H9)
inactive: [1] 0.035

ITIH4 (UniProt Q14624)
Sequence of UniProt Q14624 (Q14624 whole entry, looked up): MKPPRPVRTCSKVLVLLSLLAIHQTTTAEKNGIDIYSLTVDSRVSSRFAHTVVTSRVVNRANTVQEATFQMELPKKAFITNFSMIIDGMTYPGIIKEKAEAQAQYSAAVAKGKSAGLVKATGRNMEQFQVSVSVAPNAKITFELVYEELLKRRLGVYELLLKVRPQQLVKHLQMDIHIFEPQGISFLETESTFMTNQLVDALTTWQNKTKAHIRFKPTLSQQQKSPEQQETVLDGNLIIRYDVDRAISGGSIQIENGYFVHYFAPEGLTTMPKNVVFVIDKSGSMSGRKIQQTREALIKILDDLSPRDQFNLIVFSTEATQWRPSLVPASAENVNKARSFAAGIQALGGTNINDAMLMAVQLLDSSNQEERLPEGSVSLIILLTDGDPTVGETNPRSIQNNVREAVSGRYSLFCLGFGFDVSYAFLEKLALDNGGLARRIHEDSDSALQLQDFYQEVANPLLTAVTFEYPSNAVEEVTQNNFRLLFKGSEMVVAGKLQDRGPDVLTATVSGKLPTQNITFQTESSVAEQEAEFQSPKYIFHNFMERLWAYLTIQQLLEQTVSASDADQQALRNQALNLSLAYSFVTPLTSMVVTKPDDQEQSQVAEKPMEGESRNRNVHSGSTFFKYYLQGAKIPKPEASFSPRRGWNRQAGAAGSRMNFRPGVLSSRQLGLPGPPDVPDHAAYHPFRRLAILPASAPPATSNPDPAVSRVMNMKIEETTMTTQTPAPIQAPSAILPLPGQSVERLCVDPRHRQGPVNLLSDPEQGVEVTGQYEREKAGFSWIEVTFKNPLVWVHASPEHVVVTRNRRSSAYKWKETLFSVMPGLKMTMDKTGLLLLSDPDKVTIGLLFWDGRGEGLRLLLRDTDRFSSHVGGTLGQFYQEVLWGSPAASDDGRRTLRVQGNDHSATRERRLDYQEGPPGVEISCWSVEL
inactive: [1] -0.14 | [2] 0.166 | [3] 0.135 | [4] 0.214 | Nexturastat A 0.014 | vemurafenib 0.224 | [5] 0.012 | [6] -0.211 | givinostat -0.005 | barasertib 0.014

MGST3 (UniProt O14880)
inactive: [1] -0.029 | [2] 0.005 | [3] 0 | [4] -0.049 | Nexturastat A 0.015 | vemurafenib -0.037 | [5] -0.011 | [6] -0.057 | givinostat 0.003 | barasertib 0.003

MCU (UniProt Q8NE86)
Sequence of UniProt Q8NE86 (Q8NE86 whole entry, looked up): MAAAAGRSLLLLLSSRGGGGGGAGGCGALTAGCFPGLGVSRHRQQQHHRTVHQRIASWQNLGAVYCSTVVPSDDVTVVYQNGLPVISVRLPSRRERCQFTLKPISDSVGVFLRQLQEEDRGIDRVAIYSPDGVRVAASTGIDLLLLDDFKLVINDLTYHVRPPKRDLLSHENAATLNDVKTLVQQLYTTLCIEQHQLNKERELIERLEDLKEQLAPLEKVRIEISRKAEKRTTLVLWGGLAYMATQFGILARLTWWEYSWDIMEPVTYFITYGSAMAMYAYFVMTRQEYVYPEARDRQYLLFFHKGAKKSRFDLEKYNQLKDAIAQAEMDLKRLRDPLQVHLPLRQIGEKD
inactive: [1] 0 | [2] 0.051 | [3] 0.094 | [4] 0.002 | Nexturastat A 0.002 | vemurafenib 0.026 | [5] 0.022 | [6] -0.075 | givinostat 0.013 | barasertib 0.014

KIF2C (UniProt Q99661)
inactive: [1] 0.012 | [2] -0.038 | [3] 0.057 | [4] 0.067 | Nexturastat A 0.02 | vemurafenib 0.087 | [5] 0.053 | [6] 0.03 | givinostat 0.016 | barasertib 0.053

LNPEP (UniProt Q9UIQ6)
inactive: [1] 0.018 | [2] 0.03 | [3] 0.01 | [4] -0.009 | Nexturastat A -0.051 | vemurafenib -0.013 | [5] 0.015 | [6] 0.008 | givinostat 0.014 | barasertib -0.009

MICU2 (UniProt Q8IYU8)
inactive: [1] 0.022 | [2] 0.067 | [3] 0.091 | [4] 0.05 | Nexturastat A 0.198 | vemurafenib 0.053 | [5] 0.183 | [6] 0.042 | givinostat -0.009 | barasertib 0.079

MDN1 (UniProt Q9NU22)
inactive: [1] -0.023 | [2] -0.021 | [3] 0.034 | [4] 0.061 | Nexturastat A -0.009 | vemurafenib 0.02 | [5] 0.074 | [6] 0.027 | givinostat 0.083 | barasertib 0.047

LIMD1 (UniProt Q9UGP4)
inactive: [1] 0 | [2] 0.009 | [3] 0.037 | [4] -0.012 | Nexturastat A -0.022 | vemurafenib 0.024 | [5] 0.084 | [6] 0.019 | givinostat 0.02 | barasertib -0.017

KEL (UniProt P23276)
inactive: [1] -0.004 | [2] -0.061 | [3] 0.117 | [4] 0.01 | Nexturastat A 0.117 | vemurafenib -0.009 | [5] -0.015 | [6] -0.014 | givinostat -0.056 | barasertib -0.029

LNPK (UniProt Q9C0E8)
inactive: [1] -0.011 | [2] 0.01 | [3] -0.038 | [4] 0.016 | Nexturastat A -0.023 | vemurafenib -0.042 | [5] -0.027 | [6] -0.028 | givinostat -0.018 | barasertib 0.012
